From PubChem BioAssay
IL1B NFkB pot: enhancers of NFkB p65 translocation in HUVEC – imaging, IL-1B stimulus, high-content imaging, primary screen | HUVEC IL-1B NFkB p65 nuclear translocation imaging | activation, % at 2 µM | 94,000 compounds, 0.3% hits;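 active means activation above 40%, about the mean plus 3 SD, also judged a hit on visual image review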;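 further: percent activation is computed from the nuclear over cytoplasmic p65 intensity ratio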
HUVEC tox IL1B: cytotoxicity in IL-1B stimulated HUVEC, primary screen, cytotoxicity control for IL-1B NFkB translocation project, imaging, Hoechst nuclear count, IL-1B stimulus; HUVEC cell count loss; 94,000 compounds, 0.41% hits; cell count reduction, % at 2 µM;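 active means cell count reduction more than 3 SD above the screen-wide mean, cut at about 70% in these data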
Measles CPE: compounds protecting cells from measles virus cytopathic effect, primary screen, measles RdRp inhibitor project, single point, MLSMR library, absorbance; 140,000 compounds, 1.5% hits; protection (pct of control), % at 4 µM; Measles virus-infected cells, CPE protection; in the data active means protection mostly above about 24%, no sharp cut-off; inactive means mostly below about 26%
IL1B NFkB inh: inhibitors of IL-1B driven NFkB p65 nuclear import, primary screen, imaging, HUVEC, IL-1B stimulus, high-content imaging; HUVEC IL-1B NFkB p65 nuclear translocation imaging; inhibition, % at 2 µM; 94,000 compounds, 0.43% hits; AID 796, 2007;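 active means inhibition above about 30% together with a positive call from visual inspection of the well image, limit read from the data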;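 further: nuclear over cytoplasmic p65 intensity ratio measured by imaging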
Hits are given with their value; 0 = inactive; - = not tested or not shown. The list is not random: actives were taken first. Their share in the collection is about 2.1%.

SMILES	IL1B NFkB pot	HUVEC tox IL1B	Measles CPE	IL1B NFkB inh
COc1ccc(C(=O)Cn2nnc(-c3ccccc3NC(=O)C3CCCCC3)n2)cc1	0	0	32	0
CCOc1ccccc1CN1C(=O)NC(C)(c2ccccc2)C1=O (stereo not given)	0	0	0	0
COc1cccc(CNC(=O)C2CCN(S(=O)(=O)N3CCCC3)CC2)c1	-	-	0	-
CCOC(=O)C1CCN(CCC(=O)Nc2cccc(Cl)c2)CC1	0	0	0	0
CSc1cccc(NC(=O)Nc2ccc(Cl)cc2)c1	0	0	0	76
COC(=O)CCS(=O)(=O)c1nc(-c2ccccc2)cc(C(F)(F)F)n1	0	0	0	37
CN(C)CC1CCCCC1C1(O)c2ccccc2CSc2sccc21 (stereo not given)	0	0	0	0
COc1cc(COCC(O)CN2CCOCC2)cc(OC)c1OC (stereo not given)	0	0	32	0
NC(=O)c1sc2nc3c(c(-c4cccs4)c2c1N)CCCCC3	0	0	61	0
NC(=O)c1cc2ccc(O)cc2oc1=NCc1ccccc1	-	-	0	-
CC(C)(C)c1ccc(C(=O)CS(=O)(=O)c2ccccc2)cc1	0	0	48	0
CNC(=S)N/N=C/c1cc(C)n(-c2ccc(Cl)c(Cl)c2)c1C	-	-	0	-
COc1ccccc1CN(Cc1nc2ccccc2c(=O)[nH]1)C(=O)Nc1cccc(C)c1	0	0	0	0
CCCOC(=O)Oc1ccc2c(=O)c(Oc3cc(C)cc(C)c3)coc2c1	-	-	20	-
COc1ccc(-n2c(CCc3ccccc3)nnc2SCC(=O)c2ccccc2)cc1	-	-	0	-
Cc1cc(NC(=O)CN2C(=O)S/C(=C\c3ccccc3)C2=O)no1	-	-	31	-
O/N=C\c1ccc(-c2ccccc2)o1	-	-	31	-
CC12CCC(C(=O)Nc3ccccc3Cl)(C(Br)C1=O)C2(C)C (stereo not given)	-	-	36	-
Cc1nn(CC(=O)Nc2cc(S(=O)(=O)N(C)C)ccc2Cl)c(C)c1[N+](=O)[O-]	-	-	41	-
COc1ccc2[nH]cc(C(=O)CN3CCN(C/C=C/c4ccccc4)CC3)c2c1	0	0	0	36
Cc1cc(NC(=O)CCN2C(=O)c3ccccc3C2=O)no1	0	0	0	0
CC(=O)Nc1ccc(-c2nnc(SCc3ccccc3C#N)n2C)cc1	0	0	24	0
Cc1ccc(NCC(=O)N/N=C\c2ccc([N+](=O)[O-])o2)cc1	0	0	0	0
CCOC(=O)c1cnn(CCOC(=O)C2CC2)c1NC(=O)C1CC1	0	0	0	0
CS(=O)(=O)c1nc(-c2ccc(Br)cc2)cc(-c2ccccc2)c1C#N	77	0	0	0
SMILES	IL1B NFkB pot	HUVEC tox IL1B	Measles CPE	IL1B NFkB inh
O=C1NC2(CCc3ccccc3C2)C(=O)N1CCOc1cccc(Cl)c1 (stereo not given)	-	-	23	-
Cc1ccc(C2=[N+]([O-])C(C)(C)N(O)C2(C)C)cc1	-	-	46	-
COc1ccc(NC(=O)/C(Cl)=C(/Cl)S(=O)Cc2ccccc2)cn1 (stereo not given)	0	0	0	65
O/N=C/c1ccc(-c2cc(Cl)ccc2Cl)o1	-	-	43	-
COc1ccc(OCCSc2nnc3sc4ccccc4n23)cc1	0	0	47	0
O=C(NNCC(O)COc1ccccc1)c1ccccc1 (stereo not given)	-	-	49	-
Clc1cccc(OCCN2CCN(CCOc3cccc(Cl)c3)CC2)c1	-	-	0	-
CC(C)CCNC(=O)C(c1cccs1)N(CC1CCCO1)C(=O)Cn1nnc2ccccc21 (stereo not given)	0	91	0	99
Clc1ccc(OCCCNCc2ccccc2)c(Br)c1	0	0	0	40
CCOC(=O)Cc1csc(NC(=O)c2ccc(Br)s2)n1	0	89	0	0
COc1ccc(C2N(S(=O)(=O)c3ccc(C)cc3)CCN2S(=O)(=O)c2ccc(C)cc2)cc1	0	0	0	0
O=C(Nc1cccc(C(=O)N2CCOCC2)c1)c1cncc(Br)c1	0	0	38	0
CCCCOC(=O)Oc1ccc2c(=O)c(Oc3cc(C)cc(C)c3)coc2c1	-	-	0	-
Cc1ccc(NC(=O)COc2ccc3oc4c(c3c2)CCCC4)nc1	0	80	0	0
CCOC(=O)C1=C(CS(=O)(=O)c2ccc(F)c(C)c2)NC(=O)NC1c1ccc(O)c(O)c1 (stereo not given)	-	-	0	-
CCC(C)(C)n1nnnc1CN1CCN(C(c2ccccc2)c2ccccc2)CC1	0	0	0	0
CSc1cccc(NC(=O)C(C)Sc2ccc(C)cc2)c1 (stereo not given)	0	0	0	0
CCOC(=O)Cn1c2ccccc2c2nc3ccccc3nc21	0	0	46	0
O=C(O)/C(=C\c1ccco1)NC(=O)c1ccccc1	-	-	30	-
Cc1ccc(Cl)cc1NC1=C/C(=N\S(=O)(=O)c2cccs2)c2ccccc2C1=O	41	0	0	0
COc1ccc(CCNC(=O)C2CCN(Cc3nc(-c4ccccc4F)oc3C)CC2)cc1OC	0	0	0	0
N#Cc1cn(OCc2ccccc2)c(=O)[nH]c1=O	-	-	31	-
CCOC(=O)c1sc(C(=O)OCC)c(OCCO)c1OCCO	0	0	0	0
COc1cc(Cl)c(C)cc1NC(=O)COC(=O)c1cnc(C)cn1	0	0	0	0
COc1ccc2cnn(-c3ccccc3C)c(=O)c2c1OC	-	-	0	-
SMILES	IL1B NFkB pot	HUVEC tox IL1B	Measles CPE	IL1B NFkB inh
Cc1cc(Nc2ccccc2)n(C(=O)c2ccc(Cl)cc2)n1	0	0	44	0
CCCN1C(=O)c2ccc(C(=O)Nc3nccs3)cc2C1=O	0	0	0	0
CC1(C)CC(CC(=O)O)(c2ccc(F)cc2)CCO1 (stereo not given)	0	0	0	0
Cc1cc(Nc2ccccc2)n(-c2cccc(Cl)c2)n1	0	0	0	0
CCn1c(CNC(=O)c2ccco2)nnc1SCC(=O)Nc1cc(C(F)(F)F)ccc1Cl	0	0	0	0
COC(=O)c1ccc2c(c1)S(=O)(=O)NC(=NCc1ccco1)S2	0	0	85	0
Cc1nc2ccccc2c(=O)n1NCc1cc(Br)cs1	0	0	0	0
CCOC(=O)c1ccc(S(=O)(=O)Nc2cc(C(C)(C)C)no2)cc1	0	0	40	0
O=C(Nc1cccc2ccccc12)N1CCOCC1	0	0	0	0
Cc1ccc(NC(=O)COC(=O)C2(c3ccc(Cl)cc3)CCCC2)cc1	-	-	0	-
O=C(CCSc1nc(-c2ccco2)cc(C(F)(F)F)n1)NCc1cccs1	47	0	0	0
CCOc1cc(S(=O)(=O)NCc2ccccc2)ccc1F	0	0	0	0
COc1cc(NC(=O)Cc2cccs2)ccc1-n1cnnn1	0	0	29	0
CC(=O)Nc1ccc(S(=O)(=O)Nc2cccc(N(C)S(C)(=O)=O)c2)cc1	0	0	0	0
O=C(COC(=O)c1ccc(S(=O)(=O)Nc2ccccc2)cc1)NCc1ccco1	0	0	0	0
O=C(O)c1coc2ccccc12	57	0	0	0
